“And” between values parts separate entries of the source, which are not always exact repeats. Equal entries are not always repeated. About 2,000 (36%) of roughly 5,500 compounds were called active. Inconclusive results (about 18%) are left out. No stated cut-off is given here; in the data, active means normalized growth mostly below about 0.91 (no sharp cut-off); inconclusive means no clear call, values can overlap the other calls; inactive means mostly above about 0.92. The list shows a part of the results.
Assay: chemical genetic growth profiling, strain panel (AID 1159580);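 further: tested at 20 µM; growth read once vehicle control cultures reached saturation at 30 °C; 1 = growth at the plate median or of vehicle wells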
Details: S. cerevisiae deletion strains, growth OD
[1] = locus YHR030C, strain SLT2, stronger effect = lower value
[2] = locus YHR079C, strain IRE1, stronger effect = lower value
[3] = locus YJL095W, strain BCK1, stronger effect = lower value
[4] = locus YJR066W, strain TOR1, stronger effect = lower value
[5] = locus YLR113W, strain HOG1, stronger effect = lower value
[6] = locus YMR263W, strain SAP30, stronger effect = lower value
[7] = locus YMR307W, strain GAS1, stronger effect = lower value
[8] = locus YNL183C, strain NPR1, stronger effect = lower value
[9] = locus YOR231W, strain MKK1, stronger effect = lower value
[10] = locus YPL241C, strain CIN2, stronger effect = lower value
[11] = locus YPL256C, strain CLN2, stronger effect = lower value

Measured: normalized growth

NCCCNCCCCNCCCN
inactive: locus YAL040C, strain CLN3, stronger effect = lower value 0.997 | locus YCL061C, strain MRC1 (second series), stronger effect = lower value 1.01 | locus YDR363W, strain ESC2, stronger effect = lower value 1.02 | locus YER002W, strain NOP16, stronger effect = lower value 1.02 | locus YGR078C, strain PAC10, stronger effect = lower value 1.01 | [1] 1.01 | [2] 0.994 | [3] 0.98 | [4] 0.925 | [5] 0.975 | [6] 0.995 | [7] 1.01 | locus YNL128W, strain TEP1, stronger effect = lower value 0.962 | locus YNL175C, strain NOP13, stronger effect = lower value 0.978 | [8] 0.93 | locus YNL197C, strain WHI3, stronger effect = lower value 0.992 | locus YNL224C, strain SQS1, stronger effect = lower value 0.986 | locus YOR083W, strain WHI5 (second series), stronger effect = lower value 0.994 | [9] 0.999 | [10] 1 | [11] 1.02

CC(C)=CC1C(C(=O)O)C1(C)C (stereo not given)
inactive: locus YAL013W, strain DEP1, stronger effect = lower value 0.988 | locus YAL021C, strain ccr4, stronger effect = lower value 0.989 | locus YAL026C, strain drs2, stronger effect = lower value 0.962 | locus YAL030W, strain snc1, stronger effect = lower value 0.976 | locus YBL061C, strain skt5, stronger effect = lower value 0.963 | locus YBR009C, strain hhf1, stronger effect = lower value 0.939 | locus YBR021W, strain FUR4, stronger effect = lower value 1.03 | locus YBR023C, strain chs3, stronger effect = lower value 0.966 | locus YBR171W, strain sec66, stronger effect = lower value 0.96 | locus YBR229C, strain ROT2, stronger effect = lower value 0.996 | locus YBR231C, strain swc5, stronger effect = lower value 0.985 | locus YBR279W, strain paf1, stronger effect = lower value 0.976 | locus YCL011C, strain gbp2, stronger effect = lower value 0.962 | locus YCL016C, strain dcc1, stronger effect = lower value 0.987 | locus YCL029C, strain bik1, stronger effect = lower value 0.981 | locus YCL061C, strain MRC1, stronger effect = lower value 0.987 | locus YCL069W, strain vba3, stronger effect = lower value 0.972 | locus YCR088W, strain abp1, stronger effect = lower value 0.983 | locus YDL005C, strain med2, stronger effect = lower value 0.976 | locus YDL035C, strain GPR1, stronger effect = lower value 0.998 | locus YDL040C, strain nat1, stronger effect = lower value 0.965 | locus YDL074C, strain BRE1, stronger effect = lower value 1.01 | locus YDL101C, strain DUN1, stronger effect = lower value 1.02 | locus YDL185W, strain tfp1, stronger effect = lower value 0.954 | locus YDL192W, strain arf1, stronger effect = lower value 0.966 | locus YDR001C, strain nth1, stronger effect = lower value 0.962 | locus YDR069C, strain doa4, stronger effect = lower value 0.967 | locus YDR101C, strain arx1, stronger effect = lower value 0.979 | locus YDR137W, strain rgp1, stronger effect = lower value 0.97 | locus YDR150W, strain NUM1, stronger effect = lower value 0.983 | locus YDR159W, strain sac3, stronger effect = lower value 0.959 | locus YDR162C, strain NBP2, stronger effect = lower value 1.08 | locus YDR195W, strain ref2 0.997 | locus YDR297W, strain sur2, stronger effect = lower value 0.979 | locus YDR318W, strain mcm21, stronger effect = lower value 0.977 | locus YDR334W, strain swr1, stronger effect = lower value 0.976 | locus YDR335W, strain msn5, stronger effect = lower value 0.977 | locus YDR388W, stronger effect = lower value 0.98 | locus YDR392W, strain spt3, stronger effect = lower value 0.883 | locus YDR502C, strain sam2, stronger effect = lower value 1.01 | locus YEL003W, strain gim4, stronger effect = lower value 0.971 | locus YEL037C, strain rad23, stronger effect = lower value 0.966 | locus YEL061C, strain CIN8 (second series), stronger effect = lower value 0.967 | locus YEL061C, strain CIN8, stronger effect = lower value 0.996 | locus YER015W, strain faa2, stronger effect = lower value 0.983 | locus YER016W, strain bim1, stronger effect = lower value 0.982 | locus YER110C, stronger effect = lower value 0.951 | locus YER111C, strain swi4, stronger effect = lower value 0.972 | locus YER155C, strain BEM2 (second series), stronger effect = lower value 0.972 | locus YER155C, strain BEM2, stronger effect = lower value 0.999 | locus YER167W, strain BCK2, stronger effect = lower value 0.997 | locus YFR010W, strain ubp6, stronger effect = lower value 0.972 | locus YGL078C, strain dbp3, stronger effect = lower value 0.991 | locus YGL086W, strain mad1, stronger effect = lower value 0.967 | locus YGL167C, strain pmr1, stronger effect = lower value 0.969 | locus YGL173C, strain kem1, stronger effect = lower value 0.959 | locus YGL227W, strain vid30, stronger effect = lower value 0.968 | locus YGL240W, strain doc1, stronger effect = lower value 0.974 | locus YGL248W, strain PDE1, stronger effect = lower value 1.04 | locus YGL253W, strain hxk2, stronger effect = lower value 0.993 | locus YGR135W, strain pre9, stronger effect = lower value 1 | locus YGR229C, strain SMI1, stronger effect = lower value 1.05 | locus YGR252W, strain gcn5, stronger effect = lower value 1.15 | locus YHR013C, strain ard1, stronger effect = lower value 0.956 | locus YHR027C, strain rpn1, stronger effect = lower value 0.973 | [1] 0.992 and 0.957 | locus YHR079C, strain IRE1 (second series), stronger effect = lower value 0.988 | [2] 0.957 | locus YHR094C, strain hxt1, stronger effect = lower value 0.968 | locus YHR129C, strain ARP1, stronger effect = lower value 0.997 | locus YHR142W, strain chs7, stronger effect = lower value 1.02 | locus YHR200W, strain rpn10, stronger effect = lower value 0.979 | locus YIL066C, strain RNR3, stronger effect = lower value 1.02 | locus YIL073C, strain SPO22, stronger effect = lower value 0.967 | locus YIL125W, strain kgd1, stronger effect = lower value 0.98 | locus YIR030C, strain dcg1, stronger effect = lower value 0.979 | locus YJL092W, strain hpr5, stronger effect = lower value 0.985 | locus YJL095W, strain BCK1 (second series), stronger effect = lower value 0.985 | [3] 1.08 and 0.996 | locus YJL115W, strain asf1, stronger effect = lower value 0.975 | locus YJL129C, strain trk1, stronger effect = lower value 0.981 | locus YJL134W, strain LCB3, stronger effect = lower value 0.99 | locus YJL154C, strain vps35, stronger effect = lower value 0.96 | locus YJL164C, strain tpk1, stronger effect = lower value 1.01 | locus YJL166W, strain qcr8, stronger effect = lower value 0.979 | locus YJL168C, strain set2, stronger effect = lower value 0.991 | locus YJL187C, strain SWE1 (second series), stronger effect = lower value 1.04 | locus YJL187C, strain SWE1, stronger effect = lower value 0.972 | locus YJR043C, strain POL32, stronger effect = lower value 1.04 | [4] 0.905 | locus YKL009W, strain mrt4, stronger effect = lower value 0.963 | locus YKL068W, stronger effect = lower value 0.988 | locus YKL085W, strain MDH1 (second series), stronger effect = lower value 0.971 | locus YKL085W, strain MDH1, stronger effect = lower value 0.971 | locus YKL160W, strain elf1, stronger effect = lower value 1.04 | locus YKL190W, strain CNB1, stronger effect = lower value 0.991 | locus YKR001C, strain vps1, stronger effect = lower value 0.973 | locus YKR026C, strain gcn3, stronger effect = lower value 0.977 | locus YKR091W, strain srl3, stronger effect = lower value 0.973 | locus YLL001W, strain dnm1, stronger effect = lower value 0.999 | locus YLL026W, stronger effect = lower value 0.982 | locus YLL041C, strain sdh2, stronger effect = lower value 0.984 | locus YLR027C, strain aat2, stronger effect = lower value 0.987 | locus YLR039C, strain RIC1, stronger effect = lower value 1.04 | locus YLR058C, strain SHM2, stronger effect = lower value 1.02 | locus YLR102C, strain apc9, stronger effect = lower value 0.957 | [5] 1.04 | locus YLR221C, strain rsa3, stronger effect = lower value 1 | locus YLR258W, strain gsy2, stronger effect = lower value 0.963 | locus YLR262C, strain YPT6 (second series), stronger effect = lower value 1 | locus YLR262C, strain YPT6, stronger effect = lower value 1.04 | locus YLR268W, strain sec22, stronger effect = lower value 0.972 | locus YLR320W, strain mms22, stronger effect = lower value 0.989 | locus YLR330W, strain CHS5, stronger effect = lower value 0.984 | locus YLR342W, strain FKS1 (second series), stronger effect = lower value 1.03 | locus YLR342W, strain FKS1, stronger effect = lower value 0.959 | locus YLR357W, strain rsc2, stronger effect = lower value 0.963 | locus YLR370C, strain arc18, stronger effect = lower value 0.976 | locus YLR371W, strain rom2, stronger effect = lower value 0.968 | locus YLR384C, strain iki3, stronger effect = lower value 0.981 | locus YLR418C, strain cdc73, stronger effect = lower value 1.02 | locus YML016C, strain PPZ1, stronger effect = lower value 0.999 | locus YML032C, strain rad52, stronger effect = lower value 1 | locus YML120C, strain ndi1, stronger effect = lower value 0.987 | locus YML124C, strain tub3, stronger effect = lower value 0.973 | locus YMR058W, strain fet3, stronger effect = lower value 0.966 | locus YMR078C, strain ctf18, stronger effect = lower value 0.975 | locus YMR125W, strain sto1, stronger effect = lower value 0.914 | locus YMR129W, stronger effect = lower value 0.965 | locus YMR205C, strain PFK2, stronger effect = lower value 0.932 | locus YMR223W, strain ubp8, stronger effect = lower value 0.988 | locus YMR231W, strain pep5, stronger effect = lower value 0.968 | [6] 1.01 | [7] 1.24 | locus YNL067W, strain RPL9B, stronger effect = lower value 1.05 | locus YNL071W, strain lat1, stronger effect = lower value 0.977 | locus YNL153C, strain GIM3, stronger effect = lower value 1.05 | [8] 0.971 | locus YNL209W, strain ssb2, stronger effect = lower value 0.977 | locus YNL233W, strain BNI4, stronger effect = lower value 1.07 | locus YNL248C, strain rpa49, stronger effect = lower value 1.01 | locus YNL250W, strain rad50, stronger effect = lower value 0.965 | locus YNL271C, strain bni1, stronger effect = lower value 0.973 | locus YNL298W, strain CLA4, stronger effect = lower value 0.99 | locus YNL307C, strain MCK1, stronger effect = lower value 0.988 | locus YNL322C, strain KRE1 (second series), stronger effect = lower value 0.973 | locus YNL322C, strain KRE1, stronger effect = lower value 0.998 | locus YNR049C, strain mso1, stronger effect = lower value 0.966 | locus YNR052C, strain pop2, stronger effect = lower value 0.972 | locus YOL006C, strain TOP1, stronger effect = lower value 1.06 | locus YOL012C, strain htz1 1.34 | locus YOL147C, strain pex11, stronger effect = lower value 0.989 | locus YOR001W, strain rrp6, stronger effect = lower value 1.01 | locus YOR061W, strain CKA2, stronger effect = lower value 1.01 | locus YOR069W, strain VPS5, stronger effect = lower value 0.992 | locus YOR070C, strain gyp1, stronger effect = lower value 0.985 | locus YOR080W, strain dia2, stronger effect = lower value 0.965 | locus YOR083W, strain WHI5, stronger effect = lower value 1.05 | locus YOR106W, strain vam3, stronger effect = lower value 1.01 | locus YOR136W, strain idh2, stronger effect = lower value 0.979 | locus YOR144C, strain elg1, stronger effect = lower value 1 | locus YOR184W, strain ser1, stronger effect = lower value 0.963 | [9] 0.954 | locus YOR265W, strain rbl2, stronger effect = lower value 0.986 | locus YOR270C, strain vph1, stronger effect = lower value 0.975 | locus YOR290C, strain snf2, stronger effect = lower value 0.925 | locus YOR316C, strain cot1, stronger effect = lower value 0.974 | locus YPL051W, strain arl3, stronger effect = lower value 1 | locus YPL055C, strain LGE1, stronger effect = lower value 1.06 | locus YPL078C, strain atp4, stronger effect = lower value 1 | locus YPL106C, strain sse1, stronger effect = lower value 0.972 | locus YPL240C, strain hsp82, stronger effect = lower value 0.997 | [10] 0.998 | [11] 0.975 | locus YPR119W, strain clb2, stronger effect = lower value 0.96 | locus YPR141C, strain kar3, stronger effect = lower value 0.969 | locus YPR163C, strain tif3, stronger effect = lower value 0.992 | locus YPR167C, strain met16, stronger effect = lower value 0.941 | strain wtn01, stronger effect = lower value 0.979

From PubChem BioAssay AID1159580 (chemical genetic matrix, 2015)
